Test results reported in PubChem BioAssay (EPA / NIEHS).
The source made the active and inactive calls. How the source made its calls: active means hit-call score of the fitted dose curve at least 0.9, where 1 is the maximum; inactive means score below 0.9.

Experiments:
[1] = ATG_AP_1_CIS: Attagene CIS-FACTORIAL HepG2 Assay for human Activator Protein 1 (AP-1) (AID 2282931); conditions: HepG2 Attagene cis-factorial AP-1 reporter mRNA; actives raise or lower the signal
In short: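 Transient MRTU transfection of HepG2 → 24 h chemical treatment → RNA isolation, RT-PCR, 6-FAM labelling, HpaI digest → capillary electrophoresis. Fit: bidirectional, DMSO negative control.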

[2] = ATG_AP_2_CIS: Attagene CIS-FACTORIAL HepG2 Assay for human Activator Protein 2 (AP-2) (AID 2282932); conditions: HepG2 AP-2 cis-reporter, Attagene transcription factor profiling; actives raise or lower the signal
In short: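 Transiently transfected HepG2 cells are exposed to chemical for 24 h. Reporter transcripts are then measured as fluorescence following RT-PCR and capillary separation, and gain- or loss-of-signal is fitted relative to DMSO.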

[3] = ATG_BRE_CIS: Attagene CIS-FACTORIAL HepG2 Assay for human Bone Morphogenetic Protein (BMP) Response Element (BRE) (AID 2282933); conditions: HepG2 BMP response element reporter, Attagene transcription factor profiling; actives raise or lower the signal
In short: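 After a 24 h chemical treatment, transiently transfected HepG2 cells were lysed for RNA; reporter transcripts were quantified by fluorescent RT-PCR and capillary electrophoresis, normalised to DMSO.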

[4] = target: Retinoic acid receptor alpha (Homo sapiens) (UniProt P10276); assay: ATG_DR5_RAR_CIS: Attagene CIS-FACTORIAL HepG2 Assay for human Retinoic Acid Receptor Alpha (RARE), DR5 submotif (AID 2282934); conditions: HepG2 Attagene cis-factorial RARE DR5 reporter, mRNA; actives raise or lower the signal
Chain of Retinoic acid receptor alpha (Homo sapiens) (P10276 whole entry, looked up): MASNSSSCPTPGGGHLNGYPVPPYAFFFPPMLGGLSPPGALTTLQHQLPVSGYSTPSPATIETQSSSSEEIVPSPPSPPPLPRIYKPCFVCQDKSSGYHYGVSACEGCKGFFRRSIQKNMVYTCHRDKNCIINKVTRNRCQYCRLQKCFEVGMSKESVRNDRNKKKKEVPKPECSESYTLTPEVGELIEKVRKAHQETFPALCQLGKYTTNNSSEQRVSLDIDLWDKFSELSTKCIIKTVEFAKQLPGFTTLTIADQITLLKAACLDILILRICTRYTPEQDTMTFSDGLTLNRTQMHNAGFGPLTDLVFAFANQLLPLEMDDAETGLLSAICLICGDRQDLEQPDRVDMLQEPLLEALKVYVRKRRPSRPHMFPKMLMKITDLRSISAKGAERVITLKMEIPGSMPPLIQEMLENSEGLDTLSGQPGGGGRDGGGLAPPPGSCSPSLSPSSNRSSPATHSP
In short: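 Reporter transcripts from a DR5-regulated unit, measured via RT-PCR plus capillary electrophoresis, reflect endogenous RAR activity in transiently transfected human HepG2 liver cells. Exposure lasted 24 h; gain or loss of signal scored against DMSO.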

[5] = target: Transcription factor E2F1 (Homo sapiens) (UniProt Q01094); assay: ATG_E2F_CIS: Attagene CIS-FACTORIAL HepG2 Assay for human E2F Transcription Factor 1 (AID 2282935); conditions: HepG2 Attagene cis-reporter, E2F reporter RNA transcripts; actives raise or lower the signal
Chain of Transcription factor E2F1 (Homo sapiens) (Q01094 whole entry, looked up): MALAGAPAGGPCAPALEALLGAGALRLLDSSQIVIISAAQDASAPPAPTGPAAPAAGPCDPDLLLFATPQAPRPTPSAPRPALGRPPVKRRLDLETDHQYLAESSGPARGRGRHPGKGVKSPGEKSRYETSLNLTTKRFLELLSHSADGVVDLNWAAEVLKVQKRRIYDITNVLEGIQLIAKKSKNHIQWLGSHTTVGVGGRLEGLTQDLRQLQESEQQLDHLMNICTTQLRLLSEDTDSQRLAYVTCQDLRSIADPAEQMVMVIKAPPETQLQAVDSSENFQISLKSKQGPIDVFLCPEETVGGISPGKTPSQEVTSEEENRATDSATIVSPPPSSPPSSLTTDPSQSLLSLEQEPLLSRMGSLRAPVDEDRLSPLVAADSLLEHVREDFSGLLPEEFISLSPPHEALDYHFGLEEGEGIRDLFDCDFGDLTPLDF
In short: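 Fluorescent RT-PCR products, digested with HpaI for 2 h at 37 C, are separated by capillary electrophoresis. Source RNA comes from transfected HepG2 cultures treated for 24 h.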

[6] = ATG_E_Box_CIS: Attagene CIS-FACTORIAL HepG2 Assay for human Enhancer Box (E-box) (AID 2282936); conditions: HepG2 E-box cis-reporter transcription, actives raise or lower the signal
In short: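 Fluorescent reporter fragments separated by capillary electrophoresis gave the signal; mRNA came from HepG2 cells transfected with cis-element reporters and treated 24 h. Curves fitted bidirectionally relative to DMSO controls.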

[7] = ATG_M_61_CIS: Attagene CIS-FACTORIAL HepG2 Assay for M61 Transcription Factor (Internal Marker) (AID 2282937); conditions: HepG2 Attagene CIS-FACTORIAL M61 internal marker reporter; actives raise or lower the signal
In short: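 Human liver HepG2, transient MRTU transfection (cis promoter elements), 24 h compound. Total RNA → oligo(dT) RT → PCR → FAM label → HpaI → CE. Internal background marker; bidirectional fitting, DMSO = baseline.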

[8] = ATG_EGR_CIS: Attagene CIS-FACTORIAL HepG2 Assay for human Early Growth Response 1 (EGR1) (AID 2282938); conditions: HepG2 Attagene CIS-FACTORIAL EGR reporter mRNA; actives raise or lower the signal
In short: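 Transient transfection of human HepG2 with multiple cis-regulated reporter units, chemical exposure 24 h, total RNA isolated. Reverse transcription, PCR, fluorescent labelling and capillary electrophoresis quantify reporter transcripts; activity fitted bidirectionally against DMSO.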

[9] = ATG_M_19_CIS: Attagene CIS-FACTORIAL HepG2 Assay for M19 Transcription Factor (Internal Marker) (AID 2282939); conditions: HepG2 Attagene CIS-FACTORIAL M19 internal marker reporter; actives raise or lower the signal
In short: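 In this multiplexed cell assay, transiently transfected HepG2 reporter units report endogenous transcription-factor activity; after 24 hours of treatment, labelled reporter cDNA fragments are quantified by capillary electrophoresis and fitted bidirectionally against DMSO.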

[10] = ATG_ERE_CIS: Attagene CIS-FACTORIAL HepG2 Assay for Estrogen Response Element (ERE) (AID 2282940); conditions: HepG2 ERE cis-reporter, Attagene RNA transcript; actives raise or lower the signal
In short: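 Measuring endogenous transcription factor output, the assay doses transfected HepG2 cells for 24 hours and quantifies reporter transcripts by fluorescent RT-PCR and capillary electrophoresis, with DMSO as baseline.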

[11] = ATG_Ets_CIS: Attagene CIS-FACTORIAL HepG2 Assay for human Erythroblast Transformation Specific (ETS) (AID 2282941); conditions: HepG2 ETS cis-reporter transcription, actives raise or lower the signal
In short: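 Cis-regulated reporter mRNA induction in HepG2 (transient transfection), 24 h exposure, RT-PCR plus capillary electrophoresis detection; DMSO serves as negative control and baseline.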

[12] = target: Hepatocyte nuclear factor 3-beta (Homo sapiens) (UniProt Q9Y261); assay: ATG_FoxA2_CIS: Attagene CIS-FACTORIAL HepG2 Assay for human Forkhead box A2 (FOXA2) (AID 2282942); conditions: HepG2 cis-reporter transcription factor activity, 24 h; actives raise or lower the signal
Chain of Hepatocyte nuclear factor 3-beta (Homo sapiens) (Q9Y261 whole entry, looked up): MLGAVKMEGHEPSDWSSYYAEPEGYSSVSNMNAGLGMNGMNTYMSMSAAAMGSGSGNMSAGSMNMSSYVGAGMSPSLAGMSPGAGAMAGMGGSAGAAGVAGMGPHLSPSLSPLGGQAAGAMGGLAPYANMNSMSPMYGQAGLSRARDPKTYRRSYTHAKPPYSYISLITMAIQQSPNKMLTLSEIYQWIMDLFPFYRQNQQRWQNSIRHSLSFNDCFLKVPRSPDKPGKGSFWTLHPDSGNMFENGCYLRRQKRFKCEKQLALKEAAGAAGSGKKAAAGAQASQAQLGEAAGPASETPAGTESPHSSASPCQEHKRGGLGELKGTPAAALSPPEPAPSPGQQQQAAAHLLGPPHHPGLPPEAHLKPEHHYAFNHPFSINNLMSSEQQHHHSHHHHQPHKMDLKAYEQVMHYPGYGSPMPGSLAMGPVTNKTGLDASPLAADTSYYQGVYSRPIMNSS
In short: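 Transient MRTU transfection of HepG2 liver cells; 24 h treatment; total RNA → oligo(dT) RT → PCR → FAM primer extension → HpaI cut → CE. Bidirectional fit vs DMSO.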

[13] = ATG_FoxO_CIS: Attagene CIS-FACTORIAL HepG2 Assay for human Forkhead box O (FoxO) (AID 2282943); conditions: HepG2 Attagene cis-reporter, FoxO element, mRNA; actives raise or lower the signal
In short: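 Endogenous transcription factor activity read from multiplexed cis-promoter reporter transcripts in transiently transfected HepG2, 24 h after dosing. Reporter RNA measured via RT-PCR plus capillary electrophoresis of FAM-labeled products; gain or loss relative to DMSO.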

[14] = ATG_GATA_CIS: Attagene CIS-FACTORIAL HepG2 Assay for human GATA Binding Protein (AID 2282944); conditions: HepG2 GATA cis-element reporter, Attagene multiplex mRNA; actives raise or lower the signal
In short: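 Measures endogenous transcription factor-driven reporter mRNA in HepG2 cells transiently carrying cis-regulated constructs. 24 h dosing; RNA via oligo(dT) reverse transcription, PCR, HpaI digestion, capillary electrophoresis; fitted relative to DMSO.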

[15] = ATG_GLI_CIS: Attagene CIS-FACTORIAL HepG2 Assay for human Zinc Finger Protein GLI1 (AID 2282945); conditions: HepG2, Attagene cis-factorial reporter mRNA, GLI element; actives raise or lower the signal
In short: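 Bidirectional curve fits relative to DMSO, using reporter mRNA levels from RT-PCR plus capillary electrophoresis. Cells were HepG2 transiently carrying cis-regulated reporter constructs, harvested 24 h after dosing.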

[16] = ATG_GRE_CIS: Attagene CIS-FACTORIAL HepG2 Assay for human Glucocorticoid Response Elements (GRE) (AID 2282947); conditions: HepG2 GRE cis-reporter, Attagene multiplex mRNA; actives raise or lower the signal
In short: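 Multiplexed cis-reporter mRNA induction, HepG2, 24 h post-dose. RT-PCR, FAM-labelled, HpaI-digested amplicons by CE. Bidirectional fit vs DMSO.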

[17] = ATG_ISRE_CIS: Attagene CIS-FACTORIAL HepG2 Assay for human Interferon Regulatory Factor 1 (IRF1) binding to an Interferon-Stimulated Response Element (ISRE) (AID 2282948); conditions: HepG2 ISRE cis-reporter (Attagene), mRNA transcription readout; actives raise or lower the signal
In short: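 Multiplexed mRNA reporter readout in human liver HepG2 cells: cis-element-driven reporters transfected, compound added for 24 h, transcripts amplified, fluorescently labelled and sized by capillary electrophoresis; curve fitting bidirectional against DMSO.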

[18] = ATG_M_32_CIS: Attagene CIS-FACTORIAL HepG2 Assay for M32 Transcription Factor (Internal Marker) (AID 2282949); conditions: HepG2 Attagene cis-factorial M32 reporter, mRNA; actives raise or lower the signal;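 further: background control marker of the multiplexed CIS panel rather than a real target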
In short: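 Using DMSO as baseline, bidirectional curve fits were applied to reporter mRNA signals. These came from transiently transfected HepG2 cells exposed for 24 h, with RNA analysed by RT-PCR, FAM primer extension, HpaI digestion and CE.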

[19] = ATG_M_06_CIS: Attagene CIS-FACTORIAL HepG2 Assay for M06 Transcription Factor (Internal Marker) (AID 2282950); conditions: HepG2 Attagene CIS-FACTORIAL M06 internal marker reporter; actives raise or lower the signal
In short: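 One of many multiplexed endpoints: HepG2 reporter mRNA after 24 h dosing, detected by RT-PCR and capillary electrophoresis fluorescence; gain or loss of signal analysed against DMSO.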

[20] = target: Bile acid receptor (Homo sapiens) (UniProt Q96RI1); assay: ATG_IR1_CIS: Attagene CIS-FACTORIAL HepG2 Assay for human Nuclear Receptor Subfamily 1 Group H Member 4 (NR1H4), IR1 submotif (AID 2282946); conditions: IR1 reporter transcription, actives raise or lower the signal
Chain of Bile acid receptor (Homo sapiens) (Q96RI1 whole entry, looked up): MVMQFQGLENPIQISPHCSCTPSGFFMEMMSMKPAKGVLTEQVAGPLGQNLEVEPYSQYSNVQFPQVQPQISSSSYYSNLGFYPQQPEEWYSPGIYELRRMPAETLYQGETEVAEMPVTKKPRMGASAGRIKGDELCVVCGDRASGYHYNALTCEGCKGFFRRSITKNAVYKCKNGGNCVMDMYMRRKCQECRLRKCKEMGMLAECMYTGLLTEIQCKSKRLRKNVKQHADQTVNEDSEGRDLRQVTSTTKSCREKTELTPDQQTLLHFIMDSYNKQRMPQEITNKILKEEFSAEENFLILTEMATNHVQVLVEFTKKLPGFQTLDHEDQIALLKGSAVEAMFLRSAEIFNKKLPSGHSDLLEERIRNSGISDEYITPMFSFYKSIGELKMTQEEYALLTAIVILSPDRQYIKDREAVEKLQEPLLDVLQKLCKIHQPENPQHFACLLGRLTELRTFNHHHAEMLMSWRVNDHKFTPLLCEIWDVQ
In short: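 HepG2 cells transiently transfected with multiplexed cis-element reporter units read endogenous transcription factor activity. After 24 h compound exposure, reporter mRNA was quantified by RT-PCR, fluorescent labelling, HpaI digestion and capillary electrophoresis; bidirectional fitting versus DMSO baseline.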

Measured: AC50

CCCCCCCCC(=O)NCc1ccc(O)c(OC)c1
active: [3] 171 µM
not listed: [20]
inactive: all other assays above

Nc1ccc(N=Nc2ccc(-c3ccc(N=Nc4c(S(=O)(=O)O)cc5cc(S(=O)(=O)O)c(N=Nc6ccccc6)c(O)c5c4N)cc3)cc2)c(N)c1
active: [3] 4.8 µM | [10] 24.8 µM
not listed: [20]
inactive: all other assays above

COS(=O)(=O)c1ccc(C)cc1
inactive: all assays above

COP(=S)(OC)Oc1cc(Cl)c(Cl)cc1Cl
active: [1] 41.8 µM | [3] 64.5 µM | [10] 75.6 µM
not listed: [20]
inactive: all other assays above

C(=NC1CCCCC1)=NC1CCCCC1
active: [3] 2.69 µM | [6] 33.4 µM | [8] 3.17 µM | [17] 17.7 µM
not listed: [16]
inactive: all other assays above

[O-][Cl+2]([O-])O
not listed: [16]
inactive: all other assays above

O=C(Cc1ccccc1)c1ccccc1
active: [10] 24.9 µM
inactive: all other assays above
